Experimental findings from PubChem BioAssay are described below.

Active and inactive are the calls of the source.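 Rule for the calls, unless noted: active = visual image review flags a hit and inhibition of aggregation exceeds 20%; inconclusive = visual hit but inhibition at or below 20%; inactive = no hit on visual image review.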

The nature of experiment [1]: inhibitors of TNFa-induced NFkB p65 translocation, primary screen, imaging, HUVEC, MLSMR starter and 10KST1 sets (AID 438;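 active = inhibition above 20% together with a positive visual image hit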;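 note: compound added about 3h40 before a 20 min TNFalpha stimulation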;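 for inhibition: signal is the nuclear over cytoplasmic p65 intensity ratio per well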). The following applies: HUVEC TNFa-induced p65 nuclear translocation; cell count: measured here: nuclei count (cytotoxicity indicator), at 2.08 µM; inhibition: at 2 µM, stronger effect = higher value, 0% TNFa-plus-vehicle, 100% no-TNFa wells.
Experiment [2] is described as follows: inhibitors of mutant huntingtin aggregation, primary screen, imaging, exon1htt(103Q)mCFP cells, high-content imaging (AID 483).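 For nuclei count: percent of the per-plate median nuclei count of sample wells.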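 Note: compound exposure lasted 3 days before fixation.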 The following applies: exon1htt(103Q)mCFP cell line, aggregate imaging, at 2 µM; inhibition of aggregation: stronger effect = higher value; nuclei count: measured here: cell count, toxicity.
Experiment [3] can be described thus: inhibitors of E-selectin induction by TNFa, primary screen, imaging, HUVEC, immunofluorescence, MLSMR starter and 10KST1 sets (AID 487;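 active = visually confirmed hit in the image check and inhibition above 20%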;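 for inhibition: signal is fraction of cell area covered by stained E-selectin grains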;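 for nuclei count: 100% = median nuclei count of all wells on the same plate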). The following applies: HUVEC TNFalpha-induced E-selectin immunofluorescence imaging, at 2 µM; inhibition: stronger effect = higher value; nuclei count: measured here: cell number, toxicity.
In experiment [4] the target is Voltage-gated potassium channel subunit beta-2 (Rattus norvegicus) (UniProt P62483). The experiment is described as follows: KvBeta enzyme negative modulators, primary screen, biochemical, NADPH fluorescence (AID 622;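 active = fluorescence slope higher than the sample average by over 3 SD, cut at about -0.22 in these data, passing the limit was not always enough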;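 note: slope of raw intensity against log time taken from 70 to 1610 s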). The following applies: recombinant KvBeta, 4-cyanobenzaldehyde reduction, at 10 µM, stronger effect = higher value.
Sequence of Voltage-gated potassium channel subunit beta-2 (Rattus norvegicus) (P62483 whole entry, looked up): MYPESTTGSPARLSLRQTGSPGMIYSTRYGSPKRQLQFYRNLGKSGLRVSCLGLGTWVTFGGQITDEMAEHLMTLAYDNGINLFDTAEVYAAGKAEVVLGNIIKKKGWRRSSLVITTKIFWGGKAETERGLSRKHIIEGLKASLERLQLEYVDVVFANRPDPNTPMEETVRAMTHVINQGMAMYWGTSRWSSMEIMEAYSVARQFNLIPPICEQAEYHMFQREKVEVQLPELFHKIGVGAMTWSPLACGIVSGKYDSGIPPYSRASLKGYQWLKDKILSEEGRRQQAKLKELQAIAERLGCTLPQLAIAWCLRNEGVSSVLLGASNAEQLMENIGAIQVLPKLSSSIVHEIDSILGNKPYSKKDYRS
Experiment [5] shares this target. The experiment is described as follows: KvBeta positive modulators, primary screen, biochemical, NADPH fluorescence (AID 623;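 active = NADPH fluorescence slope more negative than the mean of all samples by about 3 SD, 99.7% confidence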;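 note: fluorescence intensity change per second fitted from 20 to 320 s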). The following applies: Recombinant KvBeta, NADPH fluorescence decrease slope, 10 min; at 10 µM; stronger effect = lower value.
In experiment [6] the target is Alpha-2C adrenergic receptor (Homo sapiens) (UniProt P18825). As to the kind of experiment: modulators of alpha2C/GIRK thallium flux, primary screen, cell-based, HEK293 alpha2C/GIRK1/2 (AID 624;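 active = fluorescence slope after compound addition differing from the mean of all screened samples at 99.7% confidence, in either direction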;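 note: slope of fluorescence ratio to pre-addition baseline per second over 15 to 24 s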). The following applies: thallium flux BTC fluorescence, at 10 µM, actives lie on both sides.
Sequence of Alpha-2C adrenergic receptor (Homo sapiens) (P18825 whole entry, looked up): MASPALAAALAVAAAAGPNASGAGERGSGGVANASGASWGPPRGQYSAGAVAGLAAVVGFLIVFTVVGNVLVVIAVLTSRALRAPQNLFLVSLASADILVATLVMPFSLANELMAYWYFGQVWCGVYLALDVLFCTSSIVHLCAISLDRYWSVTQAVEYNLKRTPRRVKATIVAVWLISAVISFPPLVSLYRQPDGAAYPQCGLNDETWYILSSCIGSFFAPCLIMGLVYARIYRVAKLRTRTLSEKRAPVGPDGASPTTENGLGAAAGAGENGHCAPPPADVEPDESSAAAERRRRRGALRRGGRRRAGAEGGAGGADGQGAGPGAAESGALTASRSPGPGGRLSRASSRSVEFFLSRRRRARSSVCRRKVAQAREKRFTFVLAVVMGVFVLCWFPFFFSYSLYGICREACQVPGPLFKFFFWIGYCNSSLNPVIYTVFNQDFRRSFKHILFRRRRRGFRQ
Experiment [7] can be described thus: inhibitors of Sendai virus-induced IRF3 signaling, primary screen, TLR/RLR signaling modifier project, cell-based, Sendai virus stimulus, luciferase, 10K MLSCN set (AID 602276;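 active = inhibition at or above 50% at 10 µM; inactive = inhibition below 50%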;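 note: firefly luciferase from ISG56 promoter only with Renilla not read in this screen; 0% = Sendai virus plus DMSO and 100% = medium plus DMSO without virus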). The following applies: HEK293 RL24 IRF3 luciferase reporter, at 10 µM, stronger effect = higher value.
Experiment [8] in a line: inhibitors of poly I:C-induced TLR3 signaling, primary screen, cell-based, poly I:C stimulus, luciferase, 10K MLSCN set (AID 602277;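 active = inhibition of the reporter signal at or above 50%; inactive = inhibition below 50%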). The following applies: HEK293-TLR3 RL24 IRF3 luciferase reporter, at 10 µM, stronger effect = higher value. For orientation: Reporter assays use an easily measured gene product as a stand-in for the process of interest.

One may read the inhibition as the drop in the measured response relative to a control, in per cent.

Take `Cc1ccc(-c2nnc(SC(C)C#N)n2N)cc1` (stereo not given): the cell count in experiment [1] was 516. Moreover, the inhibition in experiment [1] was -3.8% (inactive); in experiment [3], -93.5% (inactive); in experiment [7], 10.4% (inactive); in experiment [8], 19% (inactive). Further, the inhibition of aggregation in experiment [2] was -0.7% (inactive). The results for the nuclei count in experiment [2] and in experiment [3] were 95.1% and 137%, respectively. The fluorescence slope in experiment [4] was -0.587 (inactive). In addition, in experiment [5], the NADPH fluorescence slope was -3.8e-05 (inactive). Also, the slope in experiment [6] was 0.00692 (inactive).
As to `COc1ccccc1CCNC(=O)C1CCCO1` (stereo not given), the cell count in experiment [1] is 665. The inhibition in experiment [1] was -8.8% (inactive); in experiment [3], -45.2% (inactive); in experiment [7] it was 0.904% (inactive); in experiment [8], -9.53% (inactive). Moreover, the inhibition of aggregation in experiment [2] is -27.9% (inactive). The nuclei count in experiment [2] came to 118%; in experiment [3], 98.9%. In addition, the fluorescence slope in experiment [4] is -0.401 (inactive). Also, the NADPH fluorescence slope in experiment [5] is -1.9e-05 (inactive). Besides, in experiment [6], the slope was 0.00423 (inactive).
With `CCN1CCN(C(=O)c2cc3c(=O)n(C)c4ccccc4c3n2C)CC1`, the cell count in experiment [1] is 601. Besides, the inhibition in experiment [1] is 20.7% (inactive); in experiment [3], -89.4% (inactive); in experiment [7], 2.73% (inactive); in experiment [8] it was 32.2% (inactive). Also, in experiment [2], the inhibition of aggregation is -10.2% (inactive). In addition, the nuclei count in experiment [2] is 102%; in experiment [3], 126%. In addition, in experiment [4], the fluorescence slope was -0.583 (inactive). For the same molecule, the NADPH fluorescence slope in experiment [5] was -1.9e-05 (inactive). The slope in experiment [6] was 0.00682 (inactive).
For `O=C(OCc1nnc(-c2ccccc2)o1)c1ccc2ccccc2n1`, the cell count in experiment [1] worked out at 457. Besides, the inhibition in experiment [1] is -3.1% (inactive); in experiment [3] it was -165% (inactive); in experiment [7], -29.8% (inactive); in experiment [8], -34.4% (inactive). The inhibition of aggregation in experiment [2] was -11.6% (inactive). Besides, the nuclei count in experiment [2] is 95.8%; in experiment [3] it was 106%. In addition, in experiment [4], the fluorescence slope was -0.565 (inactive). Besides, the NADPH fluorescence slope in experiment [5] was 7e-05 (inactive). Further, in experiment [6], the slope is 0.00433 (inactive).
On to `CC(=O)NCc1cccc(CNC(C)=O)n1`, for which, in experiment [1], the cell count is 652. The inhibition in experiment [1] was 9.2% (inactive); in experiment [3], -92.7% (inactive); in experiment [7], 12% (inactive); in experiment [8], 14.4% (inactive). In addition, the inhibition of aggregation in experiment [2] is -29% (inactive). Further, the figures for the nuclei count in experiment [2] and in experiment [3] were 109% and 101%, respectively. Further, the fluorescence slope in experiment [4] is -0.432 (inactive). Moreover, the NADPH fluorescence slope in experiment [5] is -2.5e-05 (inactive). Also, in experiment [6], the slope was 0.00626 (inactive).
`O=C(NCc1ccco1)C1CCN(c2ccc(N3CCOCC3)nn2)CC1`: the cell count in experiment [1] was 633. Further, the inhibition is 1.6% (inactive) in experiment [1], -70.8% (inactive) in experiment [3], -14.1% (inactive) in experiment [7] and -20.9% (inactive) in experiment [8]. In experiment [2], the inhibition of aggregation is 4.1% (inactive). For the same molecule, the figures for the nuclei count in experiment [2] and in experiment [3] were 92.4% and 110%, respectively. In experiment [4], the fluorescence slope is -0.387 (inactive). In addition, the NADPH fluorescence slope in experiment [5] was 8e-06 (inactive). Moreover, in experiment [6], the slope is 0.00458 (inactive).
For the molecule `CCc1nnc(NC(=O)CCC(=O)Nc2ccccc2)s1`, in experiment [1], the cell count was 554. The inhibition in experiment [1] is 7.2% (inactive); in experiment [3], 33.2% (inactive); in experiment [7] it was 9.85% (inactive); in experiment [8], 2.44% (inactive). In experiment [2], the inhibition of aggregation was -10.2% (inactive). Moreover, the nuclei count in experiment [2] stood at 97.2%; in experiment [3], 93.4%. Besides, the fluorescence slope in experiment [4] was -0.384 (inactive). For the same molecule, the NADPH fluorescence slope in experiment [5] was -6.1e-05 (inactive). Moreover, in experiment [6], the slope was 0.00537 (inactive).
`CCOC(=O)Cc1csc(NC(=O)CSc2nnc(C3CC3)n2C)n1`: in experiment [1], the cell count is 670. Moreover, the inhibition in experiment [1] is -11.2% (inactive); in experiment [3], 18.1% (inactive); in experiment [7], 10.5% (inactive); in experiment [8], 17.5% (inactive). Besides, the inhibition of aggregation in experiment [2] is 2.2% (inactive). Moreover, the nuclei count in experiment [2] was found to be 110%; in experiment [3] it was 102%. Moreover, in experiment [4], the fluorescence slope is -0.265 (inactive). In addition, the NADPH fluorescence slope in experiment [5] was -5.6e-05 (inactive). Also, the slope in experiment [6] is 0.0044 (inactive).
`CC(C)CNS(=O)(=O)c1ccc(CCC(=O)NCc2ccco2)cc1`: the cell count in experiment [1] came to 572. For the same molecule, the inhibition in experiment [1] was 33.1% (active); in experiment [3], -57.5% (inactive); in experiment [7] it was 11.1% (inactive); in experiment [8] it was 14.7% (inactive). The inhibition of aggregation in experiment [2] was 7% (inactive). The values for the nuclei count in experiment [2] and in experiment [3] were 85% and 137%, respectively. Moreover, the fluorescence slope in experiment [4] was -0.511 (inactive). In experiment [5], the NADPH fluorescence slope is 1.9e-05 (inactive). In experiment [6], the slope was 0.00549 (inactive).
`NS(=O)(=O)c1ccc(CCNC(=O)CCC2COc3ccccc3O2)cc1` (stereo not given): in experiment [1], the cell count is 535. Besides, the inhibition in experiment [1] was -8.3% (inactive); in experiment [3] it was -20.9% (inactive); in experiment [7], 15.7% (inactive); in experiment [8], 18.3% (inactive). In addition, the inhibition of aggregation in experiment [2] was -5.3% (inactive). The nuclei count is 98.4% in experiment [2] and 90.3% in experiment [3]. For the same molecule, the fluorescence slope in experiment [4] was -0.564 (inactive). Also, the NADPH fluorescence slope in experiment [5] was 3.4e-06 (inactive). The slope in experiment [6] is 0.00562 (inactive).
